# From PubChem
# PTAP-TSG101 blk = TSG101-PTAP interaction inhibition, HIV-1 budding | Q99816 | Fluorescence polarization, FITC-PTAP peptide/Tsg101, 20 min | Potency, µM (doses to about 115 µM), hits mostly inhibitors | 44,000 tested, under 10 active | AID 1347069; note: potency is the fitted concentration of half-maximal effect; 0% is about no effect
# Target sequence (Q99816 whole entry, looked up): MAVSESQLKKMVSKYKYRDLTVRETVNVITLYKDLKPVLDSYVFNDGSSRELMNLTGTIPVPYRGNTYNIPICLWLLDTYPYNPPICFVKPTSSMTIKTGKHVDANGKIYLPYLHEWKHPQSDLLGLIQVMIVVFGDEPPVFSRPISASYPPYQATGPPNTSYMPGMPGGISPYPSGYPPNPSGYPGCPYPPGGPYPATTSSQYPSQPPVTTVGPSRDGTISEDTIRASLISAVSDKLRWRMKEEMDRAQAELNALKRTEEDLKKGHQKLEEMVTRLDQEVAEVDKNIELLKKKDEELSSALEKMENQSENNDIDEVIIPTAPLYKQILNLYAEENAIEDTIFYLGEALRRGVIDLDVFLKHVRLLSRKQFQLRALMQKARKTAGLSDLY
#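 Fluorescence polarization: Tsg101 binding domain (10 uM final) in 10 mM HEPES pH 7.5, 0.15 M NaCl, 0.01% Tween 20, 3 mM EDTA, 0.1 mM TCEP; compounds pinned; FITC-PTAP peptide 50 nM final; 20 min, r.t.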
# B2AR arrestin ag = beta-arrestin recruitment by human beta2-adrenergic receptor ligands. P07550. HTLA Tango cells, beta-arrestin recruitment, luciferase luminescence, 18 h. Potency, µM (doses to about 46.1 µM), most hits filed as activators. 44,000 tested, under 10 active;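 note: potency is the fitted concentration of half-maximal effect; 0% = DMSO and full agonism = EC100 isoproterenol or metaproterenol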
#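 Tango cell line, 1% FBS DMEM; cpd titration up to 46 microM; 18 hr, 37 degrees C, 5% CO2. Luciferin/ATP substrate mix added, 15 min RT, luminescence. %Activity, CRC fitting, curve-class categorization.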
# GPR32 ag = activates human resolvin D1 receptor GPR32 | O75388 | CHO-K1 GPR32 beta-arrestin PathHunter luminescence, 90 min; zero percent set by DMSO-only wells | actives 2.5% (n = 48,000) | activation, % at 76.9 µM | AID 1346428;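 active = activation of at least 60% and not above a set upper limit, about 1 call in 100 departs from these limits; inconclusive = activation of 40% to 60%, or above that upper limit; inactive = activation under 40%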; note: 0% is about no effect
# Target sequence (O75388 whole entry, looked up): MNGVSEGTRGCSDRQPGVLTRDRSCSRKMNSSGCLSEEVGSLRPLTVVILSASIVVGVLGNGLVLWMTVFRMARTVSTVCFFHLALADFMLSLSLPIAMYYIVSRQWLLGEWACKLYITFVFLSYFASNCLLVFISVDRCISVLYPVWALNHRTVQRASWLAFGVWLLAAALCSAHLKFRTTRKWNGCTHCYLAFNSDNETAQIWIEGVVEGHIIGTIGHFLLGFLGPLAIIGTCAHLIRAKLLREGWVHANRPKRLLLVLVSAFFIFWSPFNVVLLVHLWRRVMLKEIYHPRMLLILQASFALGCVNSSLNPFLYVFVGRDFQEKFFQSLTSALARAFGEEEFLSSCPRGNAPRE
#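 Using DMSO wells as EC0, agonist-induced signal was taken as chemiluminescence from beta-Gal reconstituted upon beta-arrestin recruitment to GPR32 in CHO-K1 cells after 90 min compound treatment.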
# FH mod = Identification of activators of human fumarate hydratase by quantitative high-throughput screening; Fumarate hydratase, mitochondrial (Homo sapiens), P07954; FH coupled MDH/diaphorase resazurin fluorescence, 15 min; Potency, µM (series often up to 79.9 µM), for the others: top-dose activity change, negative = inhibition, hits mostly inhibitors; actives 0.22% (n = 54,000); AID 1347055, 2019; note: potency is the fitted concentration of half-maximal effect; % is set by controls: 0 for no effect and ±100 for the full control effect; the screen sought activators but most active calls are inhibition curves; nearly all actives have a fitted effect of over 45% in size
# GALK inhibitor = inhibitors of human galactokinase (GALK); P51570; AID 1347072; Potency, µM (series often up to 57.5 µM), for the others: top-dose activity, negative = inhibition, usual class: inhibitors; 44,000 tested, under 10 active; recombinant GALK, Kinase-Glo ATP luminescence, 1 h;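 note: plate controls were full GALK reaction for no effect and reaction lacking GALK for full effect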
#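 Reactions with and without enzyme served as controls. GALK at 5 nM phosphorylates 100 uM galactose using 35 uM ATP (HEPES pH 8.0, Mg2+) for 1 h at RT, with luminescence read 10 min after adding Kinase-Glo Plus.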
# GALC G270D up = enhancers of human galactocerebrosidase G270D mutant activity in cells; P54803; 145M-Twi-hGALC-G270D cells (Twitcher mouse brain line with human GALC G270D), HMU-beta-Gal fluorescence, 48 h; Potency, µM (top dose mostly 57.5 µM), actives largely listed as activators; actives 0.1% (n = 45,000); AID 1159614; note: potency is the fitted concentration of half-maximal effect; 0% is about no effect; nearly all actives have a fitted effect of over 65% in size
#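 Brain-derived Twitcher mouse 145M-Twi cells stably expressing human GALC-G270D or wild-type GALC, treated live, then residual GALC activity read by fluorescence of HMU-b-Gal substrate (0.1 mM final) in citrate-phosphate buffer pH 5.2 with sodium taurocholate. Signal increase indicates enhancement.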
# Numbers without * were called inactive; i = inactive; ? = inconclusive; · = no result given; ! = not active in a repeat; [ ] = dose if it differs, or a comment. Shown are actives, neighbours in structure and some others; about 2.6% of the full set was active somewhere. Unless noted, calls come from the whole dose curve; as a rule, active = well fitted curve in the direction sought with a large enough effect; inconclusive = small, poorly fitted or top-dose-only effect, or another doubt; inactive = no such curve, though single readings can be large; an effect the other way counts as inactive or inconclusive.
SMILES,PTAP-TSG101 blk,B2AR arrestin ag,GPR32 ag,FH mod,GALK inhibitor,GALC G270D up
CCOC(=O)C1CCCN(C(=O)Cn2c(=O)cc(C)c3c(C)nn(C)c32)C1 (centres undefined),i,i,81.0*,0.1%,-2.1%,i
CN(Cc1ccccc1)S(=O)(=O)c1nnc(NC(=O)c2cccc(Cl)c2)s1,i,i,67.9*,-16.3%,0.0%,i
COc1ccc(NS(=O)(=O)c2ccc3[nH]c4c(c3c2)CCCC4)c(OC)c1,i,i,14.7,?,0.6%,i
CCc1cccc2sc(N3CCN(C(=O)C4CC4)CC3)nc12,i,i,-23.5,?,-2.1%,i
COc1ccc(-c2cn3nc(N4CCC(C(=O)Nc5cccc(OC)c5)CC4)sc3n2)cc1,i,i,75.8*,5.4%,1.4%,i
CCOC(=O)c1ccc(N2C(=O)c3[nH]nc(-c4ccc(OC)cc4)c3C2c2ccccc2Cl)cc1 (centres undefined),i,i,-5.6,-23.0%,8.8%,i
COc1ccc(CN2CCN(Cc3cc(=O)oc4cc(C)ccc34)CC2)c(OC)c1OC,i,i,-5.7,-21.4%,2.9%,i
CC(=O)c1ccc(N2CCN(S(=O)(=O)c3ccc(-c4coc(C)n4)cc3)CC2)cc1,i,i,63.0*,3.1%,-6.8%,i
CN(c1ccccc1)S(=O)(=O)c1nnc(NC(=O)c2ccco2)s1,i,i,92.8*,9.9%,0.7%,i
Cc1ccc(C(=O)c2sc(Nc3ccc(F)cc3)c(C#N)c2N)cc1,i,i,85.9*,-12.0%,8.4%,i
Cc1ccc(NC(=O)C2CCCN(S(=O)(=O)c3c(C)n[nH]c3C)C2)cc1Cl (centres undefined),i,i,41.1,-5.3%,-0.8%,i
CC(=O)O[C@H]1CC(C)(C)CC2[C@]13CO[C@@]21CCC2[C@@]4(C)CC[C@H](O[C@@H]5OC[C@H](O[C@@H]6O[C@H](CO)[C@@H](O)[C@H](O)[C@H]6O[C@@H]6OC[C@@H](O[C@@H]7O[C@H](CO)[C@@H](O)[C@H](O)[C@H]7O)[C@H](O)[C@H]6O)[C@H](O)[C@H]5O[C@@H]5O[C@H](CO)[C@@H](O)[C@H](O)[C@H]5O)[C@@](C)(CO)C4CC[C@@]2(C)[C@]1(C)C[C@H]3O (some centres undefined),·,·,·,0.8%[13.5 µM],·,·
CCN(CC)CCOc1ccc(/C(=C(\Cl)c2ccccc2)c2ccccc2)cc1,·,·,91.0*,-11.0%,·,i
Cc1nnc(-c2ccc(-c3ccc(C(=O)Nc4ccc(O)c(N5CCN(C)CC5)c4)cc3)c(C)c2)o1,·,·,·,1.0%,·,·
O=C(O)c1ccc(O)c2ncc(N3CCCN(CCc4cccc5ccccc45)CC3)cc12,·,·,·,7.4%,·,·
O=C(Nc1nnc(S(=O)(=O)N2CCCc3ccccc32)s1)c1cccc(Cl)c1,i,i,73.8*,-17.7%,2.9%,i
OCC(O)CCO/N=C1/C(c2c(O)[nH]c3ccccc23)=Nc2ccccc21 (centres undefined),·,·,·,-4.3%,·,·
Cc1ccc2[nH]c(CSc3nnc(NC(=O)COc4ccc(F)cc4)s3)cc(=O)c2c1,i,i,11.3,3.1%,1.0%,i
Cc1cc(=O)n(CC(=O)N2CCN(c3ccc(F)cc3)CC2)c2c1c(C)nn2C,i,i,71.0*,-5.5%,0.5%,i
Cc1cc(C)cc(NC(=O)C(=O)NCCc2sc(-c3cccc(F)c3)nc2C)c1,i,i,2.7,-21.9%,2.7%,i
COc1c(C)c(OCC=C(C)C)cc2c1CNC2=O,·,·,·,-2.5%,·,·
Cc1nc(-c2cccc(F)c2)sc1CCNC(=O)Cc1ccc(F)cc1,i,i,88.1*,1.4%,0.7%,i
Cc1nn2c(=O)cc(COC(=O)c3ccc(NC(=O)COc4ccccc4F)cc3)nc2s1,i,i,62.4*,-18.5%,4.8%,i
O=C(C(Cc1cccc(C(F)(F)F)c1)NS(=O)(=O)c1cc(F)c2c(c1)CCNC2)N1CCCC1 (centres undefined),·,·,·,5.9%,·,·
CCC(C)NC(=O)c1sc2nc(C)c(C(=O)Nc3ccc(Cl)cc3)c(-c3ccc(Br)cc3)c2c1N (centres undefined),i,i,8.4,-22.4%,7.0%,?
SMILES,PTAP-TSG101 blk,B2AR arrestin ag,GPR32 ag,FH mod,GALK inhibitor,GALC G270D up
CC(C)(C)c1ccc(CNC(=S)NCc2ccc(NS(C)(=O)=O)c(F)c2)cc1,·,·,·,-15.8%,·,·
CNC(=O)c1ccc(-c2cnc3cnc(C(=O)N(C)c4ccc(Cl)cc4)cn23)cc1,·,·,·,0.6%,·,·
COc1ccc(NS(=O)(=O)c2ccc3nc(-c4ccccc4)[nH]c3c2)cc1,i,i,115.6*,-24.7%,2.7%,i
CC(=O)N[C@H]1[C@H](O[C@H]2CC[C@]3(C)C4CC=C5[C@@H]6CC(C)(C)CC[C@]6(C(=O)O)[C@H](O)C[C@@]5(C)[C@]4(C)CC[C@H]3C2(C)C)O[C@H](CO)[C@@H](O)[C@@H]1O (some centres undefined),·,·,·,-1.8%[20.6 µM],·,·
O=c1cc(COc2ccccc2Cl)nc2scc(-c3ccccc3)n12,i,i,86.2*,-6.6%,8.7%,i
COC(=O)C1=C(C)NC(C)=C(C(=O)OC)C1c1ccccc1[N+](=O)[O-],·,·,?,15.8µM*!,·,i
Cc1ccc(CNc2c(C)c(C)nc3nncn23)cc1,i,i,?,-1.0%,1.5%,i
COc1ccc(Nc2cc(C)c3cc(NC(=O)COc4cccc(C)c4)ccc3n2)cc1,i,i,72.4*,-24.5%,3.9%,i
Cc1ccccc1Nc1c(-c2c[nH]c3ccccc23)nc2cccc(C)n12,i,i,63.1*,?,2.5%,i
CC(C)=CCC/C(C)=C/CC/C(C)=C/CC[C@]1(C)CCc2cc(O)cc(C)c2O1,·,·,·,-14.7%[53.3 µM],·,·
COCCCn1c(=N)c(C(=O)NCc2ccco2)cc2c(=O)n3ccccc3nc21,i,i,-4.3,2.4%,-1.2%,i
Cc1ccc2nc(NS(=O)(=O)c3ccc(Cl)cc3)c(Nc3ccc(C(=O)O)cc3)nc2c1,i,i,83.2*,?,-0.1%,i
